Laboratory results from PubChem BioAssay AID1159580 (chemical genetic matrix, 2015).
Among all 5,500 compounds or so, about 2,000 (36%) were called active. Roughly 18% stayed inconclusive and do not appear here. No stated cut-off is given here; in the data, active means normalized growth mostly below about 0.91 (no sharp cut-off); inconclusive means no clear call, values can overlap the other calls; inactive means mostly above about 0.92. The list shows a part of the results.

Test: chemical genetic growth profiling, strain panel (AID 1159580);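 further: tested at 20 µM; growth read once vehicle control cultures reached saturation at 30 °C; 1 = growth at the plate median or of vehicle wells; lower values mean less growth of the strain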
Conditions: growth OD

Measured: normalized growth

C[C@@H]1[C@H]2[C@H](O[C@@H]3O[C@H](CO)[C@@H](O)[C@H](O)[C@H]3O)OC=C(C(=O)O)[C@H]2C[C@@H]1O
inactive: S. cerevisiae deletion strains, locus YAL013W, strain DEP1, active compounds read low 1.01 | S. cerevisiae deletion strains, locus YBR021W, strain FUR4, active compounds read low 1.05 | S. cerevisiae deletion strains, locus YBR229C, strain ROT2, active compounds read low 0.964 | S. cerevisiae deletion strains, locus YCL029C, strain bik1, active compounds read low 0.963 | S. cerevisiae deletion strains, locus YDL035C, strain GPR1, active compounds read low 1.02 | S. cerevisiae deletion strains, locus YDL074C, strain BRE1, active compounds read low 1.08 | S. cerevisiae deletion strains, locus YDL101C, strain DUN1, active compounds read low 0.98 | S. cerevisiae deletion strains, locus YDL134C, strain PPH21, active compounds read low 0.999 | S. cerevisiae deletion strains, locus YDL185W, strain tfp1, active compounds read low 0.962 | S. cerevisiae deletion strains, locus YDL192W, strain arf1, active compounds read low 1.03 | S. cerevisiae deletion strains, locus YDR101C, strain arx1, active compounds read low 1.01 | S. cerevisiae deletion strains, locus YDR162C, strain NBP2, active compounds read low 0.963 | S. cerevisiae deletion strains, locus YDR318W, strain mcm21, active compounds read low 0.986 | S. cerevisiae deletion strains, locus YDR388W, active compounds read low 0.996 | S. cerevisiae deletion strains, locus YDR502C, strain sam2, active compounds read low 1 | S. cerevisiae deletion strains, locus YEL061C, strain CIN8, active compounds read low 0.999 | S. cerevisiae deletion strains, locus YER110C, active compounds read low 0.974 | S. cerevisiae deletion strains, locus YER155C, strain BEM2, active compounds read low 1.02 | S. cerevisiae deletion strains, locus YER167W, strain BCK2, active compounds read low 1 | S. cerevisiae deletion strains, locus YGL078C, strain dbp3, active compounds read low 0.986 | S. cerevisiae deletion strains, locus YGL086W, strain mad1, active compounds read low 1.01 | S. cerevisiae deletion strains, locus YGL248W, strain PDE1, active compounds read low 0.987 | S. cerevisiae deletion strains, locus YGR078C, strain PAC10, active compounds read low 0.984 | S. cerevisiae deletion strains, locus YGR135W, strain pre9, active compounds read low 0.98 | S. cerevisiae deletion strains, locus YGR252W, strain gcn5, active compounds read low 0.995 | S. cerevisiae deletion strains, locus YHR030C, strain SLT2, active compounds read low 1.01 | S. cerevisiae deletion strains, locus YHR079C, strain IRE1 (second series), active compounds read low 0.985 | S. cerevisiae deletion strains, locus YHR094C, strain hxt1, active compounds read low 0.991 | S. cerevisiae deletion strains, locus YHR129C, strain ARP1, active compounds read low 1 | S. cerevisiae deletion strains, locus YHR200W, strain rpn10, active compounds read low 0.99 | S. cerevisiae deletion strains, locus YIL066C, strain RNR3, active compounds read low 1 | S. cerevisiae deletion strains, locus YIL073C, strain SPO22, active compounds read low 1.01 | S. cerevisiae deletion strains, locus YIL125W, strain kgd1, active compounds read low 0.978 | S. cerevisiae deletion strains, locus YIR030C, strain dcg1, active compounds read low 0.995 | S. cerevisiae deletion strains, locus YJL095W, strain BCK1, active compounds read low 0.996 | S. cerevisiae deletion strains, locus YJL134W, strain LCB3, active compounds read low 0.988 | S. cerevisiae deletion strains, locus YJL168C, strain set2, active compounds read low 1.01 | S. cerevisiae deletion strains, locus YJL187C, strain SWE1 (second series), active compounds read low 0.987 | S. cerevisiae deletion strains, locus YJR043C, strain POL32, active compounds read low 1.01 | S. cerevisiae deletion strains, locus YKL009W, strain mrt4, active compounds read low 1.03 | S. cerevisiae deletion strains, locus YKL068W, active compounds read low 0.977 | S. cerevisiae deletion strains, locus YKL085W, strain MDH1 (second series), active compounds read low 0.987 | S. cerevisiae deletion strains, locus YKL085W, strain MDH1, active compounds read low 0.987 | S. cerevisiae deletion strains, locus YKR001C, strain vps1, active compounds read low 0.983 | S. cerevisiae deletion strains, locus YLR039C, strain RIC1, active compounds read low 1.03 | S. cerevisiae deletion strains, locus YLR058C, strain SHM2, active compounds read low 0.977 | S. cerevisiae deletion strains, locus YLR102C, strain apc9, active compounds read low 0.987 | S. cerevisiae deletion strains, locus YLR262C, strain YPT6, active compounds read low 0.908 | S. cerevisiae deletion strains, locus YLR268W, strain sec22, active compounds read low 1.02 | S. cerevisiae deletion strains, locus YLR330W, strain CHS5, active compounds read low 1.01 | S. cerevisiae deletion strains, locus YLR342W, strain FKS1 (second series), active compounds read low 1.11 | S. cerevisiae deletion strains, locus YLR371W, strain rom2, active compounds read low 0.978 | S. cerevisiae deletion strains, locus YLR418C, strain cdc73, active compounds read low 0.984 | S. cerevisiae deletion strains, locus YML016C, strain PPZ1, active compounds read low 0.998 | S. cerevisiae deletion strains, locus YML032C, strain rad52, active compounds read low 0.995 | S. cerevisiae deletion strains, locus YML124C, strain tub3, active compounds read low 0.992 | S. cerevisiae deletion strains, locus YMR078C, strain ctf18, active compounds read low 0.976 | S. cerevisiae deletion strains, locus YMR223W, strain ubp8, active compounds read low 1.02 | S. cerevisiae deletion strains, locus YMR307W, strain GAS1, active compounds read low 1.16 | S. cerevisiae deletion strains, locus YNL067W, strain RPL9B, active compounds read low 0.992 | S. cerevisiae deletion strains, locus YNL128W, strain TEP1, active compounds read low 1 | S. cerevisiae deletion strains, locus YNL233W, strain BNI4, active compounds read low 1.01 | S. cerevisiae deletion strains, locus YNL250W, strain rad50, active compounds read low 0.992 | S. cerevisiae deletion strains, locus YNL271C, strain bni1, active compounds read low 0.994 | S. cerevisiae deletion strains, locus YNL298W, strain CLA4, active compounds read low 0.991 | S. cerevisiae deletion strains, locus YNL307C, strain MCK1, active compounds read low 0.986 | S. cerevisiae deletion strains, locus YNR052C, strain pop2, active compounds read low 0.96 | S. cerevisiae deletion strains, locus YOL012C, strain htz1 0.853 | S. cerevisiae deletion strains, locus YOL147C, strain pex11, active compounds read low 0.991 | S. cerevisiae deletion strains, locus YOR061W, strain CKA2, active compounds read low 0.962 | S. cerevisiae deletion strains, locus YOR069W, strain VPS5, active compounds read low 0.999 | S. cerevisiae deletion strains, locus YOR136W, strain idh2, active compounds read low 0.989 | S. cerevisiae deletion strains, locus YOR144C, strain elg1, active compounds read low 0.981 | S. cerevisiae deletion strains, locus YOR184W, strain ser1, active compounds read low 1.02 | S. cerevisiae deletion strains, locus YOR316C, strain cot1, active compounds read low 0.981 | S. cerevisiae deletion strains, locus YPR119W, strain clb2, active compounds read low 0.999 | S. cerevisiae deletion strains, locus YPR141C, strain kar3, active compounds read low 0.97 | S. cerevisiae deletion strains, locus YPR163C, strain tif3, active compounds read low 0.989 | S. cerevisiae deletion strains, locus YPR167C, strain met16, active compounds read low 0.973 | S. cerevisiae deletion strains, strain wtn01, active compounds read low 1.01 | S. cerevisiae strains, strain wild type, active compounds read low 1
